Source: PubChem BioAssay (NCATS)
Values joined by “and” are separate entries in the source; they are usually repeats but may differ in a detail not shown here. Equal entries are not always repeated. Results filed as inconclusive are left out. Where a call stands in place of a potency, no number is given. More than one record can exist for a structure, and the calls need not agree. Active and inactive are the calls of the source. Unless noted, calls follow the shape of the dose curve; as a rule, active = well fitted curve in the direction sought with a large enough effect; inconclusive = small, poorly fitted or top-dose-only effect, or another doubt; inactive = no such curve, though single readings can be large; an effect the other way counts as inactive or inconclusive.

Experiments:
[1] = qHTS to identify inhibitors of the type 1 interferon - major histocompatibility complex class I in skeletal muscle: primary screen against the NCATS LOPAC collection (AID 1347405);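 also: human myoblasts with HiBiT tag on endogenous HLA-B stimulated by IFN-beta; lytic HiBiT luminescence reporting HLA-B protein level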; also: potency is read from the fitted curve at half-maximal effect
Procedure, shortened: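 First, engineered myoblasts carrying HLA-B-HiBiT were seeded in medium lacking dexamethasone with 4 ng/ml IFN-beta. After 1 hr, compounds were pinned in (top 46 uM final, 7 points). After 24 hrs at 37 C, luminescence was measured following 10 min lysis.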

[2] = qHTS to identify inhibitors of the type 1 interferon - major histocompatibility complex class I in skeletal muscle: primary screen against the NCATS Pharmaceutical Collection (AID 1347407);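 also: luminescence of HiBiT knocked into endogenous HLA-B as interferon-induced MHC class I level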; also: potency is read from the fitted curve at half-maximal effect
Procedure, shortened: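 A qHTS format is used: 8-point, 1:5 compound series with 46 uM top final concentration, applied alongside 4 ng/ml IFN-beta to HLA-B*08:01-HiBiT knock-in myoblasts. Luminescence is measured after 24 h treatment.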

[3] = qHTS for inhibitors of adenylyl cyclases using a fission yeast platform: a pilot screen against the NCATS LOPAC library (AID 1347410)
Procedure, shortened: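 Inhibition of GNAS-stimulated AC9 activity in S. pombe was inferred from derepression of a PKA-repressed fbp1-GFP reporter, measured as cytometric fluorescence after 18 h at 30C with compounds at up to 57 µM.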

[4] = qHTS to identify inhibitors of the type 1 interferon - major histocompatibility complex class I in skeletal muscle: primary screen against the NCATS Mechanism Interrogation Plate v5.0 (MIPE) Libary (AID 1347411); also: nearly all actives have a fitted effect of over 65% in size; also: potency is read from the fitted curve at half-maximal effect
Procedure, shortened: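 Seed engineered human myoblasts (HLA-B HiBit) in medium without dexamethasone containing 4 ng/ml IFN-beta; after 1 hr add compound titrations (top 46 uM final). Incubate 24 hrs at 37 C, lyse 10 min with HiBiT reagent, read luminescence.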

[5] = target: Protein phosphatase 1D (Homo sapiens) (UniProt O15297); experiment: RapidFire Mass Spectrometry qHTS Assay for Modulators of WT P53-Induced Phosphatase 1 (WIP1) (AID 1347424);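 also: amount of dephosphorylated VEPPL-S-QETFS peptide product formed by WIP1; series mostly up to about 63 µM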
Chain of Protein phosphatase 1D (Homo sapiens) (O15297 whole entry, looked up): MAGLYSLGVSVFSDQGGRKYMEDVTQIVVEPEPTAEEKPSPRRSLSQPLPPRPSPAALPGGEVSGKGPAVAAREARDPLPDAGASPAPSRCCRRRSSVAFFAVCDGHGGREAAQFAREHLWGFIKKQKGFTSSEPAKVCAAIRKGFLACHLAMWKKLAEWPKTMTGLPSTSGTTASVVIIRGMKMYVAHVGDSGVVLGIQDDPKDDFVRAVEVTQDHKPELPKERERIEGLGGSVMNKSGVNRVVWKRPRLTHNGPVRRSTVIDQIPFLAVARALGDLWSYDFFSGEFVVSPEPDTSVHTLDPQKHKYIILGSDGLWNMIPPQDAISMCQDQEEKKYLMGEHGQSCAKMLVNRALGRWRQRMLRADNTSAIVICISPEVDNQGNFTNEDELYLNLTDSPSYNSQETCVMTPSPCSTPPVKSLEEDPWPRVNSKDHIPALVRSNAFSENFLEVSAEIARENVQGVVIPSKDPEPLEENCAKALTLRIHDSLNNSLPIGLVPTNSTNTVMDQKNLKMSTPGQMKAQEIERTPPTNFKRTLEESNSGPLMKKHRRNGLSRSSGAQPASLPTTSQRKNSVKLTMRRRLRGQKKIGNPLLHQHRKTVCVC
Procedure, shortened: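 RapidFire mass spectrometry measured dephosphorylated peptide after 5 min room-temperature reaction of 2 uM VEPPL-pS-QETFS with 10 nM WIP1 (50 mM Tris-HCl pH 7.5, 30 mM MgCl2, 0.1 mM EGTA, BSA), following 1 hr compound preincubation; 1 uM isotope-labelled product standard.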

[6] = target: Protein phosphatase 1D (Homo sapiens) (UniProt O15297); experiment: Rhodamine-PBP qHTS Assay for Modulators of WT P53-Induced Phosphatase 1 (WIP1) (AID 1347425)
Procedure, shortened: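 WIP1 (5 nM final) was preincubated with compound for 1 hour at room temperature. It then dephosphorylated 10 uM VEPPL-pS-QETFS peptide in Tris-HCl pH 7.5 with 30 mM MgCl2. Released Pi was detected by 10 uM Rh-PBP fluorescence (ex 525/em 598 nm) read at 1-min intervals for 11 min, as delta f1 - f0.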

[7] = Primary qHTS for inhibitors of La Crosse Virus (LACV) - induced cell death in SH-SY5Y cells (AID 1508616);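 also: top concentration of the series differs between compounds; higher means more rescue of cells from virus-induced death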
Procedure, shortened: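 SH-SY5Y, 6000 cells/well; cpd via pin tool in DMSO; LACV 0.01 MOI; 6 d 37C 5% CO2; ATPLite, 5 min RT; luminescence normalized to ±virus DMSO controls.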

[8] = target: Calcium and integrin-binding protein 1 (Homo sapiens) (UniProt Q99828); experiment: Validation qHTS for Identification of Calcium Integrin Binding protein 1 (CIB1) Competitor (AID 1508618); also: potency is read from the fitted curve at half-maximal effect
Chain of Calcium and integrin-binding protein 1 (Homo sapiens) (Q99828 whole entry, looked up): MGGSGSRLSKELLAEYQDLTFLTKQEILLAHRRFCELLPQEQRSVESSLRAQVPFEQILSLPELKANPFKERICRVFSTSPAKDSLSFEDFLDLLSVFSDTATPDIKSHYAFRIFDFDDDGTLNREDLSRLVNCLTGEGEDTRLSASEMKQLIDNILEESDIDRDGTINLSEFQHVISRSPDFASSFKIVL
Procedure, shortened: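 Fluorescence polarization with 1 uM CIB1-GST and 100 nM FITC-alphaIIb peptide in HEPES pH 7.4, NaCl, 5 mM CaCl2, Tween20. Compounds at up to 114 uM final, preincubated with protein 15 min; read after 15 min more at RT.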

[9] = target: Calcium and integrin-binding protein 1 (Homo sapiens) (UniProt Q99828); experiment: Primary qHTS for Identification of Calcium Integrin Binding Protein 1 (CIB1) Competitor (AID 1508620); also: potency is read from the fitted curve at half-maximal effect
Procedure, shortened: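 CIB1-GST (1 uM final) and compound incubated 15 min at room temperature before adding FITC-alphaIIb peptide tracer (100 nM final). Competition for binding read by fluorescence polarization (ex 480, em 540) after another 15 min at room temperature.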

[10] = A High-Content qHTS Against Drug Library for the Identification of Small Molecules that Inhibit DYT1 Early Onset Primary Dystonia-Associated Cell Pathology (AID 1645839; calls by dose curve; also: series mostly up to about 46 µM)
Procedure, shortened: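 High-content imaging quantified EGFP-TorsinA mislocalization in HEK293-derived cells inducibly expressing DYT1 mutant torsinA, after 48 h exposure to compound given together with tetracycline induction. Cell count served as a toxicity channel alongside %pathology.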

[11] = target: Cytochrome P450 2D6 (Homo sapiens) (UniProt P10635); experiment: Cytochrome P450 family 2 subfamily D member 6 (CYP2D6) small molecule antagonists: luciferase biochemical (cell-free) qHTS assay (AID 1645840; active = well fitted curve in the direction sought with a large enough effect in the repeat runs; an effect the other way counts as inactive or inconclusive; also: nearly all actives have a fitted effect of over 55% in size; also: potency is read from the fitted curve at half-maximal effect)
Chain of Cytochrome P450 2D6 (Homo sapiens) (P10635 whole entry, looked up): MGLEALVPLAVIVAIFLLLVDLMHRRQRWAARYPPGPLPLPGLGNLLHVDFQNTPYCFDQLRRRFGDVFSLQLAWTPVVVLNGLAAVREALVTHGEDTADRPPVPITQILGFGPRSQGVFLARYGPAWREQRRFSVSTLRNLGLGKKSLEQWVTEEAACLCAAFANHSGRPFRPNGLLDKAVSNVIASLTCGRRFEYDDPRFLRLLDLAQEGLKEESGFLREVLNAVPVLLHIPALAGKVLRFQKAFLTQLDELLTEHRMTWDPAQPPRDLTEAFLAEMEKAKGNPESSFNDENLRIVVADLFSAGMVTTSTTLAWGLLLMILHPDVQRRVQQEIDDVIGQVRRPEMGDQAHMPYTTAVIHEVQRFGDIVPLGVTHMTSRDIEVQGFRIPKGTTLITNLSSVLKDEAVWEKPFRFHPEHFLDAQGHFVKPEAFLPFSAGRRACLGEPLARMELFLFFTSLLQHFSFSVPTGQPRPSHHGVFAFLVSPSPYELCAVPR
Procedure, shortened: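 P450-Glo CYP2D6 system: proluciferin substrate converted by enzyme to luciferin, read by luminescence proportional to activity. Enzyme-substrate mix with compound 10 min at room temperature, then NADPH regeneration 1 h before detection reagent.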

[12] = Primary qHTS for small molecule stabilizers of the endoplasmic reticulum resident proteome: Secreted ER Calcium Modulated Protein (SERCaMP) assay (AID 1508630)
Procedure, shortened: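 The SH-SY5Y reporter protocol was run at 3 concentrations up to 38.3 uM (primary) or 11 concentrations (follow-up): 16 h compound, 100 nM thapsigargin for 4 h, then extracellular luciferase luminescence.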

[13] = Validation qHTS assay for inhibitors of Activation Induced Cytidine Deaminase (AID): UDG Counterscreen signal (AID 1347427); also: potency is read from the fitted curve at half-maximal effect
Procedure, shortened: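 Fluorescence at 560 nm excitation, 665 nm emission reports UDG signal after 250 mM NaOH (2x) addition and 30 min. Enzymes (AID 1 uM, UDG 2 U/mL, at 4/3x) preincubated 10 min with compound, then 4 h with 4x 250 nM DJC20/DJC23 substrate at room temperature.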

[14] = target: Single-stranded DNA cytosine deaminase (Homo sapiens) (UniProt Q9GZX7); experiment: Validation qHTS assay for inhibitors of Activation Induced Cytidine Deaminase (AID): AID signal (AID 1347429); also: potency is read from the fitted curve at half-maximal effect
Chain of Single-stranded DNA cytosine deaminase (Homo sapiens) (Q9GZX7 whole entry, looked up): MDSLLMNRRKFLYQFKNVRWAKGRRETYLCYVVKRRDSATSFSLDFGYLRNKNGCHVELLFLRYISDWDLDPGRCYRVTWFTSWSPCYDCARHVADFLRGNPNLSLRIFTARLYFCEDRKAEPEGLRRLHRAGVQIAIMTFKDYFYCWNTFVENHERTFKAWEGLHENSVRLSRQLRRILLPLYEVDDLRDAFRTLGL
Procedure, shortened: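 Steps: dispense AID with UDG; pin-transfer compound up to 114 uM final; add DJC20/DJC23 substrate and hold 4 hr at room temperature; add NaOH, hold 30 min; read FRET signal (540/590 nm).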

[15] = Counterscreen qHTS for small molecule stabilizers of the endoplasmic reticulum resident proteome: GLuc-NoTag assay (AID 1508627); also: potency is read from the fitted curve at half-maximal effect
Procedure, shortened: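 Counterscreen line: SH-SY5Y-GLuc-NoTag cells, treated with compound 19 hr before a 4 hr, 100 nM thapsigargin calcium depletion. Secreted Gaussia luciferase in the medium was measured by luminescence after coelenterazine was added (0.07x final), with cells unlysed.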

[16] = Confirmatory qHTS for small molecule stabilizers of the endoplasmic reticulum resident proteome: Secreted ER Calcium Modulated Protein (SERCaMP) assay (AID 1508628); also: nearly all actives have a fitted effect of over 40% in size; also: potency is read from the fitted curve at half-maximal effect
Procedure, shortened: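 Reporter secretion upon ER calcium depletion (100 nM thapsigargin, 4 h, 37C) is measured as medium luminescence with coelenterazine, after 16 h compound pretreatment of SH-SY5Y-GLuc-SERCaMP cells; primary at three concentrations up to 38.3 uM, follow-up at 11 (up to 76.6 uM).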

[17] = target: Calcium and integrin-binding protein 1 (Homo sapiens) (UniProt Q99828); experiment: Confirmatory qHTS for Identification of Calcium Integrin Binding Protein 1 (CIB1) Competitor (AID 1508617); conditions: CIB1 binding competition assay, biochemical qHTS; also: potency is read from the fitted curve at half-maximal effect; nearly all actives have a fitted effect of over 65% in size
Procedure, shortened: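 FP competition: CIB1-GST (1 uM final) in 5 mM HEPES pH 7.4, 125 mM NaCl, 5 mM CaCl2, 0.01% Tween20 preincubated 15 min RT with compounds (up to 114 uM), then FITC-alphaIIb peptide (100 nM), 15 min RT; Ex 480/Em 540.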

SMILES | Potency [1] | Potency [2] | outcome [3] | Potency [4] | Potency [5] | outcome [6] | Potency [7] | Potency [8] | Potency [9] | Potency [10] | Potency [11] | Potency [12] | Potency [13] | Potency [14] | Potency [15] | Potency [16] | Potency [17]
Nc1nc2c(ncn2COC(CO)CO)c(=O)[nH]1 | inactive | inactive | inactive | inactive | inactive | inactive | inactive | inactive | inactive | inactive | inactive | – | – | – | – | – | –
CCOC(=O)Nc1ccc(NCc2ccc(F)cc2)nc1N | inactive | inactive | inactive | inactive | inactive | – | inactive | – | inactive | inactive | 3.09 µM (active) | inactive | – | – | – | – | –
CN1CCN2c3ccccc3Cc3ccccc3C2C1 (stereo unspecified) | inactive | inactive | inactive | – | inactive | inactive | inactive | inactive | inactive | inactive | – | inactive | inactive | inactive | – | – | –
COc1ccccc1OCCNCC(O)COc1cccc2[nH]c3ccccc3c12 (stereo unspecified) | inactive | inactive | inactive | – | inactive | inactive | inactive | inactive | inactive | – | 1.95 µM (active) | inactive | inactive | inactive | 44.7 µM (active) and 35.5 µM (active) | inactive | –
Cc1cnc(C(=O)NCCc2ccc(S(=O)(=O)NC(=O)NC3CCCCC3)cc2)cn1 | inactive | inactive | inactive | inactive | inactive | inactive | inactive | – | – | inactive | – | – | inactive | inactive | – | – | –
C[C@](N)(Cc1ccc(O)c(O)c1)C(=O)O | inactive | inactive | inactive | inactive | – | – | inactive | inactive | inactive | inactive | – | inactive | inactive | inactive | – | – | –
O=C1c2c(O)ccc(O)c2C(=O)c2c(NCCNCCO)ccc(NCCNCCO)c21 | 2.24 µM (active) | 11.8 µM (active) | inactive | 930 nM (active) | inactive | inactive | – | 20 µM (active) | 30.4 µM (active) and 25.1 µM (active) | inactive | – | inactive | 31.6 µM (active) | 10 µM (active) | – | – | 22.4 µM (active) and 20 µM (active)
OCCN(CCO)c1nc(N2CCCCC2)c2nc(N(CCO)CCO)nc(N3CCCCC3)c2n1 | inactive | inactive | inactive | inactive | inactive | inactive | inactive | 14.1 µM (active) | inactive and 11.2 µM (active) | – | 4.9 µM (active) | inactive | – | inactive | inactive | 31.6 µM (active) | –
CC(C)(Oc1ccc(C2CC2(Cl)Cl)cc1)C(=O)O (stereo unspecified) | inactive | inactive | inactive | inactive | inactive | inactive | inactive | inactive | inactive | inactive | inactive | inactive | inactive | inactive | – | – | –
CC(C(=O)O)c1cccc(C(=O)c2ccccc2)c1 (stereo unspecified) | inactive | inactive | inactive | inactive | inactive | inactive | inactive | – | – | inactive | – | – | inactive | inactive | – | – | –
CN1CCN(CCCN2c3ccccc3Sc3ccc(Cl)cc32)CC1 | inactive | inactive | inactive | – | inactive | inactive | inactive | – | inactive | – | 0.155 µM (active) | inactive | inactive | inactive | – | – | –
Nc1nnc(-c2cccc(Cl)c2Cl)c(N)n1 | inactive | inactive | inactive | inactive | inactive | inactive | inactive | inactive | inactive | inactive | – | inactive | – | – | – | – | –
Cn1ccc2cc3c(cc21)CCN3C(=O)Nc1cccnc1 | inactive | inactive | inactive | inactive | inactive | inactive | inactive | inactive | inactive | – | inactive | inactive | inactive | inactive | – | – | –
Clc1ccc2c(c1)C(N1CCNCC1)=Nc1ccccc1O2 | inactive | inactive | inactive | – | inactive | inactive | inactive | inactive | inactive | inactive | 4.36 µM (active) | inactive | inactive | inactive | inactive | inactive | –
COc1cc2nc(N3CCN(C(=O)c4ccco4)CC3)nc(N)c2cc1OC | – | – | inactive | – | inactive | inactive | inactive | inactive | inactive | – | inactive | inactive | – | – | – | – | –
CN(C)C(=O)C(CCN1CCC(O)(c2ccc(Cl)cc2)CC1)(c1ccccc1)c1ccccc1 | – | inactive | inactive | – | inactive | inactive | – | inactive | inactive | – | – | – | inactive | inactive | – | – | –
CN(CCOc1ccc(NS(C)(=O)=O)cc1)CCc1ccc(NS(C)(=O)=O)cc1 | – | – | inactive | – | inactive | inactive | inactive | inactive | inactive | inactive | – | inactive | – | – | – | – | –
COc1ccc2c(c1)c(CC(=O)O)c(C)n2C(=O)c1ccc(Cl)cc1 | – | – | – | – | – | – | inactive | inactive | inactive | – | inactive | inactive | inactive | inactive | – | – | –
Fc1ccc([C@@H]2CCNC[C@H]2COc2ccc3c(c2)OCO3)cc1 | – | inactive | inactive | – | inactive | inactive | inactive | inactive | inactive | – | – | inactive | inactive | inactive | – | – | –
CC(C)C(=O)Nc1ccc([N+](=O)[O-])c(C(F)(F)F)c1 | inactive | – | inactive | inactive | inactive | inactive | inactive | inactive | inactive | inactive | – | inactive | inactive | inactive | – | – | –
CN1C2CCC1CC(OC(=O)C(CO)c1ccccc1)C2 (stereo unspecified) | – | – | inactive | – | – | – | inactive | inactive | – | – | – | inactive | – | – | – | 39.8 µM (active) | –
OCCN1CCN(CCCN2c3ccccc3Sc3ccc(C(F)(F)F)cc32)CC1 | – | inactive | inactive | – | inactive | inactive | inactive | – | inactive | – | – | inactive | inactive | inactive | – | – | –
